# Bioassay records as filed in PubChem BioAssay.
# CendR NRP1 mod: modulators of CendR peptide binding to NRP-1, primary screen, biochemical, fluorescence polarization, uHTS; inhibition, % at 25 µM; 0.85% of 360,000 active; Neuropilin-1 (Homo sapiens), O14786; FAM-RPARPAR peptide binding to NRP-1;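 active = inhibition or corrected inhibition above about 18%, plus a signal ratio from 0.5 to 1.5, limit read from the data, passing the limit was not always enough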
# ADAM17 inh: ADAM17 inhibitors, primary screen, biochemical, QFRET | recombinant ADAM17, EDANS/DABCYL FRET peptide cleavage | 0.83% of 370,000 active | inhibition, % at 6.95 µM;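 active = inhibition above the mean of compounds lying between control limits plus 3 SD, set per campaign, cut at about 8.5% in these data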;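 note: 0% = DMSO-only wells as the low control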
# APOBEC3G inh: APOBEC3G DNA deaminase inhibitors, primary screen, biochemical, fluorescence, single-stranded DNA substrate, uHTS; inhibition, % at 20 µM; 0.28% of 330,000 active; recombinant A3G, ssDNA deamination FAM/TAMRA fluorescence; DNA dC->dU-editing enzyme APOBEC-3G (Homo sapiens), Q9HC16;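 active = inhibition of at least 40% at 20 µM, with no more than 30% in the related APOBEC3A deaminase screen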;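 note: plate controls were DMSO wells with A3G for no effect and wells lacking A3G enzyme for full effect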
# ADAM10 inh: human ADAM10 inhibitors, primary screen, biochemical, QFRET, HTS; AID 720582, 2013; recombinant ADAM10, EDANS/DABCYL FRET peptide cleavage, 3 h; inhibition, % at 7 µM; 0.62% of 370,000 active;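 active = inhibition above a per-campaign cutoff equal to the mean of compounds falling between control-based bounds plus 3 SD, cut at about 20% in these data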;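 note: 0% = DMSO wells while the 100% control is not disclosed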
# Target sequence (O14672 214-748 limits assumed): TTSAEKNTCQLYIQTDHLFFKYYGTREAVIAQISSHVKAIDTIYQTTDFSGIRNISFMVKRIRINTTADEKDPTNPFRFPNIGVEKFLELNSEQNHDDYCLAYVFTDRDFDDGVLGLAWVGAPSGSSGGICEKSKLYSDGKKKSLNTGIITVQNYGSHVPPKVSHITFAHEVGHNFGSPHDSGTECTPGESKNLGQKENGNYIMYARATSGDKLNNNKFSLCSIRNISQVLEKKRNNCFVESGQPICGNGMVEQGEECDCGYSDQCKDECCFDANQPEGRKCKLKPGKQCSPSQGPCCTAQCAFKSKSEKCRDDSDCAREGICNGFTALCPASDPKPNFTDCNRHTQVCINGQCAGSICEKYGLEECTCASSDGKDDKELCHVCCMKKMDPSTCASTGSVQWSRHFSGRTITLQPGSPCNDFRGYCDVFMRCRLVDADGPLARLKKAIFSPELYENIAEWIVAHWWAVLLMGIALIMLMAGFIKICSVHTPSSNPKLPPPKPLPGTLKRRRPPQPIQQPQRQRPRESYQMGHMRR
# APOBEC3A inh: APOBEC3A ssDNA deaminase inhibitors, primary screen, selectivity assay for APOBEC3G inhibitor project, biochemical, FAM/TAMRA oligo cleavage fluorescence; DNA dC->dU-editing enzyme APOBEC-3A (Homo sapiens), P31941; recombinant A3A, FAM/TAMRA ssDNA deamination fluorescence; inhibition, % at 20 µM; 0.41% of 330,000 active; AID 493011, 2011;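 active = at least 40% inhibition at 20 µM here, with at most 30% in a related deaminase screen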;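 note: plate controls were A3A with DMSO for no effect and wells lacking A3A enzyme for full effect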
# A3A conf: APOBEC3A deaminase inhibitors, retest, confirmation, selectivity assay for APOBEC3G inhibitor project, biochemical, single concentration, fluorescence readout. shares compounds with APOBEC3A inh. 63% of 1,400 active. inhibition, % at 20 µM. AID 493151, 2011. recombinant A3A, ssDNA deaminase UDG fluorescence assay;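 active = inhibition reaching a set limit, 80% of the first screen's cutoff, at 20 µM in any replicate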;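 note: plate controls were DMSO wells with A3A for no effect and wells lacking A3A enzyme for full effect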
# UDG A3A counter: E. coli UDG inhibitors, confirmation, counter-screen for APOBEC3A inhibitor project, biochemical, single concentration, fluorescence, FAM/TAMRA oligo. shares compounds with APOBEC3A inh. UDG counterscreen, FAM/TAMRA uracil oligo fluorescence. inhibition, % at 20 µM. 1,000 tested, under 10 active. AID 504714, 2011; call rule not given here
# * hit, by the source's call; · = no result given. Most compounds without a hit are left out; they make up all but 2.4% or so of the library.
SMILES,CendR NRP1 mod,ADAM17 inh,APOBEC3G inh,ADAM10 inh,APOBEC3A inh,A3A conf,UDG A3A counter
CC(CC(=O)Nc1cccc(S(=O)(=O)N2CCCCC2)c1)c1ccccc1 (stereo not given),8,2,11,2,40*,23,·
COC(=O)C1=C(C)N(Cc2ccccc2)C(=NCCc2ccccn2)N[C@H]1c1cccc(F)c1,-6,-3,15,0,48*,63*,-4
Cc1ccc(CC(=O)Nc2ccc(F)c([N+](=O)[O-])c2)cc1C,14,4,-7,2,1,·,·
COc1cccc(N2[C@@H](CC(=O)O)c3ccc(/C=C/C(=O)O)cc3S2(=O)=O)c1,-37,-11,26,-26,94*,79*,-4
CCCCCCC(=O)NC1CCCCN(C)C1=O (stereo not given),·,0,·,1,·,·,·
NC(=O)C[N+]1(CC#CC(O)(c2ccccc2)c2ccccc2)CCCC1,-8,-2,18,11,51*,71*,3
CC(C)[N+](C)(C)CC(O)CN(c1ccccc1)c1ccccc1 (stereo not given),-2,-3,10,8,61*,71*,0
CCOc1cc(/C=N/O)ccc1OS(=O)(=O)c1ccc(C)cc1,0,8,1,1,3,·,·
CCCN1Cc2cc(OC)ccc2-c2ccccc2S1(=O)=O,-12,-2,1,-13,2,·,·
COc1ccc(NC(=O)CC2Sc3ncnn3C2=O)cc1 (stereo not given),-11,-3,26,-9,5,·,·
COc1cc(OC)c(C(=O)N(CCc2ccccc2)Cc2ccccc2)cc1OC,4,-1,-2,6,65*,0,-2
CC[N+](C)(CC)CCC(c1ccccc1)C1CCCCC1 (stereo not given),1,-3,10,-2,48*,67*,-2
CCC(C)Sc1nnc(Cc2cc(=O)[nH]c(=O)[nH]2)n1-c1ccc(OC)cc1 (stereo not given),3,-6,-4,-23,63*,-2,-2
Fc1ccc(CC2CCN(c3ncnc4sccc34)CC2)cc1,·,4,·,8,·,·,·
COCCCNC(=O)CSc1nnc(-c2ccncc2)n1-c1ccc(OC)cc1,·,0,·,0,·,·,·
COc1ccc(CCn2c(C)cc(C(=O)CSc3nnc(N)s3)c2C)cc1,14,·,-7,·,44*,-6,-2
Cn1cccc/c1=N\c1cccc[n+]1C,9,-12,24,-32,49*,65*,-1
CCNc1ccc(S(=O)(=O)N(C)C)cc1[N+](=O)[O-],-4,1,21,1,67*,54*,·
CC(=O)OCCCCCCCCCCC[N+]1(C)CCCCC1,6,3,20,2,79*,73*,2
COC(=O)C1=C(C)N(Cc2ccccc2C(F)(F)F)C(=NCc2ccc(C(F)(F)F)cc2)NC1c1ccc(C(F)(F)F)cc1 (stereo not given),·,-1,·,3,·,·,·
C=CCn1nnnc1SCC(=O)Nc1cccc(C(F)(F)F)c1,1,-5,23,2,70*,81*,-3
CCCc1n(CC)c2ccccc2[n+]1CC(O)COC1CCCCC1 (stereo not given),4,-8,15,1,89*,75*,2
O=C(CSc1ccc([N+](=O)[O-])cn1)Nc1nccs1,9,-2,5,4,0,·,·
C/C=C/c1ccc([C@H]2[C@@H](CN(CC(C)C)S(=O)(=O)c3ccccc3[N+](=O)[O-])N(C(=O)Nc3cccc(OC)c3)[C@H]2CO)cc1,·,4,·,10,·,·,·
Cc1cccc(NC(=O)CSc2nnc(-c3cccnc3)n2Cc2ccco2)c1C,·,0,·,0,·,·,·
SMILES,CendR NRP1 mod,ADAM17 inh,APOBEC3G inh,ADAM10 inh,APOBEC3A inh,A3A conf,UDG A3A counter
Cc1ccc(C(=O)C2CCN(CC(=O)N3CCCC3)CC2)cc1,·,-2,·,9,·,·,·
O=C(c1cc2ncc(Br)cn2n1)N1CCN(C(=O)c2ccco2)CC1,-6,·,0,·,42*,34*,-2
Cc1cccc(C(=O)N[C@H](C(=O)OCc2cc(=O)n3c(n2)sc2ccccc23)C(C)C)c1,3,-3,19,-18,43*,53*,3
CC(C)Oc1ccc(S(=O)(=O)N2CCOCC2)cc1NC(=O)CC1CCCC1,13,1,-2,-1,-1,·,·
CC(=O)Nc1ccc(C(=O)NC2CCSc3ccccc32)cc1 (stereo not given),2,-4,4,1,45*,-1,·
CCCCCCCCN1C(=O)[C@@H](CC(=O)NCC2CCCCC2)C[C@@]2(C(=O)OC)C1=C[C@H](COCc1ccccc1)O[C@@H]2C,·,-4,·,-7,·,·,·
COc1ccc(OCc2nn[nH]n2)cc1,6,-4,-1,-8,56*,19,2
O=C(OCc1cn(Cc2ccc(F)c(F)c2)nn1)N1CCCC1,·,2,·,3,·,·,·
CC1CCC2(CC1)CCC2NCc1ccc(Cl)c(Cl)c1 (stereo not given),·,-5,·,-4,·,·,·
COc1ccc(NC(=O)CN(C)CC(=O)N(C)C2(C#N)CCC(C)CC2)cc1 (stereo not given),-6,-2,9,-12,44*,33*,3
COC(=O)[C@]12C[C@H](CC(=O)NCCCCc3ccccc3)C(=O)N(Cc3ccccc3)C1=C[C@H](COCc1ccccc1)O[C@@H]2C,·,4,·,14,·,·,·
O=C(O)c1ccc(/C=N/N2CCN(C3c4ccccc4-c4ccccc43)CC2)cc1,-2,-6,-8,0,-8,·,·
O=C(NC1CCCC1)C(c1ccccn1)N(C(=O)c1csnn1)c1ccc(F)cc1 (stereo not given),-4,-3,-6,-3,72*,-6,-3
NC(=O)c1c(NC(=O)CSc2nnc(-c3ccco3)n2-c2ccccc2)sc2c1CCC2,-18,-2,29,-22,41*,46*,-4
COC(=O)c1ccc(CCc2cc(O)ccc2O)cc1,-9,·,·,·,·,·,·
CC1CCN(c2nc(-c3cccnc3)nc3scc(-c4ccccc4)c23)CC1,-9,-2,-5,-4,-1,·,·
